# Assay results reported in the supplement of paper PMC12282887.
# ± gives the standard deviation of the averaged measurements.
# How the values were obtained:
# Assay in all cases: promoter activity interaction Z-score (Lux/OD deviation from empty-vector control); higher = stronger promoter induction by the compound
# [1] = tested on: E. coli BW25113 acrABp lux reporter
# Method in brief: (§1)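 In 384-well plates, 40 µl LB Lennox cultures of E. coli BW25113 with low-copy luxCDABE promoter reporters grew at 37°C. Optical density at 600 nm and light output were recorded every 30 min for 12 h, with windows of 0–8 h for wild type and 1–9 h for deletion strains, and wells under 10% of the median growth value were left out. Each value is a Z-transformed residual of growth-normalised luminescence fitted against a control.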
# [2] = tested on: E. coli BW25113 micFp lux reporter
# Method in brief: as §1
# [3] = tested on: E. coli BW25113 ompFp lux reporter
# Method in brief: as §1
# [4] = tested on: E. coli BW25113 robp lux reporter
# Method in brief: as §1
# [5] = tested on: E. coli BW25113 soxSp lux reporter
# Method in brief: as §1
# [6] = tested on: E. coli BW25113 tolCp lux reporter
# Method in brief: as §1
# [7] = 0.29 µg/ml, genetic background: wild type
# [8] = 0.29 µg/ml, genetic background: ΔmarA
# [9] = 0.29 µg/ml, genetic background: Δrob
# [10] = 0.29 µg/ml, genetic background: ΔsoxS
# [11] = 0.58 µg/ml, genetic background: wild type
# [12] = 0.58 µg/ml, genetic background: ΔmarA
# [13] = 0.58 µg/ml, genetic background: Δrob
# [14] = 0.58 µg/ml, genetic background: ΔsoxS
# [15] = 1.2 µg/ml, genetic background: wild type
# [16] = 1.2 µg/ml, genetic background: ΔmarA
# [17] = 1.2 µg/ml, genetic background: Δrob
# [18] = 1.2 µg/ml, genetic background: ΔsoxS
# [19] = 2.3 µg/ml, genetic background: wild type
# [20] = 2.3 µg/ml, genetic background: ΔmarA
# [21] = 2.3 µg/ml, genetic background: Δrob
# [22] = 2.3 µg/ml, genetic background: ΔsoxS
compound,measurement,setting,value
COc1cccc2c1C(=O)c1c(O)c3c(c(O)c1C2=O)C[C@@](O)(C(=O)CO)C[C@@H]3O[C@H]1C[C@H](N)[C@H](O)[C@H](C)O1 [Doxorubicin],promoter activity interaction Z-score,[1]; [7],0.264 ± 0.31
same,promoter activity interaction Z-score,[1]; [8],-0.773 ± 0.32
same,promoter activity interaction Z-score,[1]; [9],-0.101 ± 0.29
same,promoter activity interaction Z-score,[1]; [10],-0.227 ± 0.054
same,promoter activity interaction Z-score,[1]; [11],-0.00519 ± 0.22
same,promoter activity interaction Z-score,[1]; [12],-0.484 ± 0.49
same,promoter activity interaction Z-score,[1]; [13],0.115 ± 0.14
same,promoter activity interaction Z-score,[1]; [14],0.371 ± 0.49
same,promoter activity interaction Z-score,[1]; [15],0.261 ± 0.022
same,promoter activity interaction Z-score,[1]; [16],-0.464 ± 0.4
same,promoter activity interaction Z-score,[1]; [17],-0.135 ± 0.15
same,promoter activity interaction Z-score,[1]; [18],0.0497 ± 0.23
same,promoter activity interaction Z-score,[1]; [19],0.546 ± 0.062
same,promoter activity interaction Z-score,[1]; [20],-0.437 ± 0.036
same,promoter activity interaction Z-score,[1]; [21],6.35e-05 ± 0.4
same,promoter activity interaction Z-score,[1]; [22],0.827 ± 0.68
same,promoter activity interaction Z-score,[2]; [7],0.258 ± 0.51
same,promoter activity interaction Z-score,[2]; [8],0.00982 ± 0.04
same,promoter activity interaction Z-score,[2]; [9],-0.233 ± 0.1
same,promoter activity interaction Z-score,[2]; [10],-0.236 ± 0.048
same,promoter activity interaction Z-score,[2]; [11],-0.041 ± 0.36
same,promoter activity interaction Z-score,[2]; [12],0.043 ± 0.035
same,promoter activity interaction Z-score,[2]; [13],-0.0843 ± 0.009
same,promoter activity interaction Z-score,[2]; [14],0.253 ± 0.04
same,promoter activity interaction Z-score,[2]; [15],-0.0305 ± 0.051
same,promoter activity interaction Z-score,[2]; [16],-0.0475 ± 0.075
same,promoter activity interaction Z-score,[2]; [17],-0.046 ± 0.01
same,promoter activity interaction Z-score,[2]; [18],-0.0734 ± 0.14
same,promoter activity interaction Z-score,[2]; [19],-0.114 ± 0.2
same,promoter activity interaction Z-score,[2]; [20],-0.105 ± 0.05
same,promoter activity interaction Z-score,[2]; [21],-0.179 ± 0.24
same,promoter activity interaction Z-score,[2]; [22],0.5393 ± 0.002
same,promoter activity interaction Z-score,[3]; [7],0.731 ± 0.14
same,promoter activity interaction Z-score,[3]; [8],0.137 ± 0.52
same,promoter activity interaction Z-score,[3]; [9],0.0129 ± 0.29
same,promoter activity interaction Z-score,[3]; [10],0.416 ± 0.18
same,promoter activity interaction Z-score,[3]; [11],0.4996 ± 0.0037
same,promoter activity interaction Z-score,[3]; [12],0.465 ± 0.3
same,promoter activity interaction Z-score,[3]; [13],0.853 ± 0.58
same,promoter activity interaction Z-score,[3]; [14],0.476 ± 0.015
same,promoter activity interaction Z-score,[3]; [15],0.149 ± 0.086
same,promoter activity interaction Z-score,[3]; [16],0.206 ± 0.067
same,promoter activity interaction Z-score,[3]; [17],0.0157 ± 0.25
same,promoter activity interaction Z-score,[3]; [18],0.0237 ± 0.37
same,promoter activity interaction Z-score,[3]; [19],0.745 ± 0.73
same,promoter activity interaction Z-score,[3]; [20],0.961 ± 0.018
same,promoter activity interaction Z-score,[3]; [21],0.674 ± 0.97
same,promoter activity interaction Z-score,[3]; [22],1.34 ± 0.69
same,promoter activity interaction Z-score,[4]; [7],1.18 ± 0.82
same,promoter activity interaction Z-score,[4]; [8],-0.24 ± 0.58
same,promoter activity interaction Z-score,[4]; [9],0.206 ± 0.23
same,promoter activity interaction Z-score,[4]; [10],0.239 ± 0.22
same,promoter activity interaction Z-score,[4]; [11],0.596 ± 0.27
same,promoter activity interaction Z-score,[4]; [12],0.16 ± 0.16
same,promoter activity interaction Z-score,[4]; [13],0.385 ± 0.43
same,promoter activity interaction Z-score,[4]; [14],0.541 ± 0.27
same,promoter activity interaction Z-score,[4]; [15],0.714 ± 0.13
same,promoter activity interaction Z-score,[4]; [16],-0.447 ± 0.99
same,promoter activity interaction Z-score,[4]; [17],0.329 ± 0.74
same,promoter activity interaction Z-score,[4]; [18],0.0896 ± 0.043
same,promoter activity interaction Z-score,[4]; [19],0.943 ± 0.18
same,promoter activity interaction Z-score,[4]; [20],0.445 ± 0.36
same,promoter activity interaction Z-score,[4]; [21],-0.208 ± 0.44
same,promoter activity interaction Z-score,[4]; [22],0.518 ± 0.087
same,promoter activity interaction Z-score,[5]; [7],0.269 ± 0.063
same,promoter activity interaction Z-score,[5]; [8],0.0336 ± 0.05
same,promoter activity interaction Z-score,[5]; [9],-0.322 ± 0.09
same,promoter activity interaction Z-score,[5]; [10],0.15 ± 0.14
same,promoter activity interaction Z-score,[5]; [11],0.223 ± 0.25
same,promoter activity interaction Z-score,[5]; [12],0.0456 ± 0.13
same,promoter activity interaction Z-score,[5]; [13],0.138 ± 0.19
same,promoter activity interaction Z-score,[5]; [14],0.329 ± 0.29
same,promoter activity interaction Z-score,[5]; [15],0.245 ± 0.26
same,promoter activity interaction Z-score,[5]; [16],-0.00668 ± 0.18
same,promoter activity interaction Z-score,[5]; [17],-0.0803 ± 0.088
same,promoter activity interaction Z-score,[5]; [18],-0.0415 ± 0.028
same,promoter activity interaction Z-score,[5]; [19],0.426 ± 0.46
same,promoter activity interaction Z-score,[5]; [20],0.0221 ± 0.059
same,promoter activity interaction Z-score,[5]; [21],-0.22 ± 0.18
same,promoter activity interaction Z-score,[5]; [22],0.285 ± 0.86
same,promoter activity interaction Z-score,[6]; [7],0.409 ± 0.23
same,promoter activity interaction Z-score,[6]; [8],0.025 ± 0.4
same,promoter activity interaction Z-score,[6]; [9],-1.33 ± 0.07
same,promoter activity interaction Z-score,[6]; [10],-0.509 ± 0.71
same,promoter activity interaction Z-score,[6]; [11],0.591 ± 0.37
same,promoter activity interaction Z-score,[6]; [12],0.129 ± 0.57
same,promoter activity interaction Z-score,[6]; [13],-0.418 ± 0.28
same,promoter activity interaction Z-score,[6]; [14],0.558 ± 0.63
same,promoter activity interaction Z-score,[6]; [15],0.186 ± 1.3
same,promoter activity interaction Z-score,[6]; [16],-0.979 ± 0.47
same,promoter activity interaction Z-score,[6]; [17],-0.8316 ± 0.0065
same,promoter activity interaction Z-score,[6]; [18],-0.712 ± 0.47
same,promoter activity interaction Z-score,[6]; [19],-0.527 ± 0.035
same,promoter activity interaction Z-score,[6]; [20],-0.261 ± 0.0072
same,promoter activity interaction Z-score,[6]; [21],-1.42 ± 0.035
same,promoter activity interaction Z-score,[6]; [22],0.704 ± 0.5
